Most compounds without a hit are left out; they make up all but 18% or so of the library.
IL-1B inflam inh: inhibitors of inflammasome signaling (IL-1 beta secretion). THP-1 LPS/ATP IL-1B secretion, AlphaLISA, 16 h; hits give low values. activity change, % at 57.5 µM. 360,000 tested, 4.7% active. AID 743279; in the data active means activity change below about -50%; inconclusive means mostly about -30% to -49%
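THP-1 cells pretreated 1 hr with compounds (up to 57.5 uM final), then stimulated with LPS (250 ng/mL final) plus ATP (1.25 mM final); secreted IL-1B measured by AlphaLISA after 16 hr, decreased signal indicating inhibition.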
TGFb SMAD3 inh: TGF-b pathway inhibition; Potency, µM (top dose mostly 46.1 µM), usual class: inhibitors; HepG2 CAGA-GFP TGF-b/SMAD3 reporter, GFP fluorescence, 18 h; TGF-beta stimulated, 500 pg/mL final; 410,000 tested, 1.2% active; further: nearly all actives have a fitted effect of over 65% in size
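Inhibition of TGF-beta-driven CAGA-GFP reporter expression in HEPG2 cells is measured by cellular GFP fluorescence after 18 h stimulation with 500 pg/mL recombinant TGF-beta in 1% FBS medium at 37 degrees C.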
HepG2 viability: HepG2 cytotoxicity, counter-screen for TGF-b inhibitors; HepG2 CAGA-GFP viability, ATP luminescence, 18 h; Potency, µM (series often up to 46.1 µM), most hits filed as cytotoxic; 410,000 tested, 0.76% active; AID 588856
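CellTiter-Glo luminescence gave cytotoxicity after 18 hours at 37 degrees C. The cells were HepG2 CAGA-GFP in 1% FBS DMEM, stimulated with 500 pg/mL TGF-beta after compound addition. %Activity was normalised to no-cell wells (complete cell-killing) and DMSO (no toxicity), and curves were fitted and classified.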
TDP1 cell noCPT: qHTS for Inhibitors of human tyrosyl-DNA phosphodiesterase 1 (TDP1): qHTS in cells in absence of CPT | DT40 Tdp1-/- hTDP1 cells, no CPT, ATP luminescence, 48 h | Potency, µM (highest dose often 46.2 µM), most hits filed as inhibitors | 420,000 tested, 15% active | AID 686978, 2013; further: nearly all actives have a fitted effect of over 55% in size
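A cellular qHTS used chicken DT40 cells lacking endogenous Tdp1 but carrying stably transfected human TDP1. Compounds were applied without camptothecin, and cell growth kinetics were judged by ATP-dependent luminescence after ≥48 hr.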
TDP1 inh: blocks human tyrosyl-DNA phosphodiesterase 1; recombinant TDP1, AlphaScreen DNA substrate cleavage; Potency, µM (titrated, usually from 130 µM), usual class: inhibitors; 350,000 tested, 0.28% active; AID 485290; further: nearly all actives have a fitted effect of over 40% in size
Target sequence (Q9NUW8 whole entry, looked up): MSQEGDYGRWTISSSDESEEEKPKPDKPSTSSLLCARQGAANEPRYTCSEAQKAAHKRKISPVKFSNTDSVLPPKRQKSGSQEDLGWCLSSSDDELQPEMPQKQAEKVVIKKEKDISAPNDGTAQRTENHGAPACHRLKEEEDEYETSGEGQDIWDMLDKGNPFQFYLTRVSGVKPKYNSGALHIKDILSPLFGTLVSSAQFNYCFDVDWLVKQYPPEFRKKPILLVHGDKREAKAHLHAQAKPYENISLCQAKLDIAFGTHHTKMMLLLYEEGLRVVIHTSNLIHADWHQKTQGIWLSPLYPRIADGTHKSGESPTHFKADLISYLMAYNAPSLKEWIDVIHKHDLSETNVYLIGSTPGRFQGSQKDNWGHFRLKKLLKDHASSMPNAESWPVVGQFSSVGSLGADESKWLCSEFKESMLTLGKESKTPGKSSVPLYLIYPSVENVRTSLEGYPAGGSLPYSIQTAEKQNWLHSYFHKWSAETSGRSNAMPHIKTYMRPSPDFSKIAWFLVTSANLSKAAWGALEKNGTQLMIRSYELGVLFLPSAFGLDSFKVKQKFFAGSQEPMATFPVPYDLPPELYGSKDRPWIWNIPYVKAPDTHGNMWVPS
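Recombinant human Tdp1 (E. coli-expressed, 1 nM final) preincubated with compounds 15 min at room temperature, then 5'-biotin/3'-phosphotyrosine-FITC DNA substrate (15 nM final) added for 5 min. AlphaScreen beads (10 ug/ml final) added 10 min; cleavage lowers signal.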
TDP1 cell CPT: growth inhibition of DT40 Tdp1-/-;hTDP1 cells with camptothecin (screen for TDP1 inhibitors). chicken DT40 Tdp1-/-;hTDP1 cells + 20 nM CPT, ATP luminescence, 48 h. Potency, µM (titrated, usually from 46.2 µM), actives largely listed as inhibitors. 420,000 tested, 12% active. AID 686979; further: nearly all actives have a fitted effect of over 55% in size
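Chicken DT40 Tdp1-/- cells complemented with human TDP1, 400 cells/well, exposed to compounds plus 20 nM camptothecin for at least 48 h at 37 C; viability read as ATP content by CellTiter-Glo luminescence.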
A number is an active result; [ ] = another dose, or the depositor's remark. Unless noted, the call rests on the fitted dose curve; in most records, active means well fitted curve in the direction sought with a large enough effect; inconclusive means small, poorly fitted or top-dose-only effect, or another doubt; inactive means no such curve, though single readings can be large; an effect the other way counts as inactive or inconclusive.

`Cc1ccc(-n2ccc(=O)c(C(=O)Nc3ccc(S(=O)(=O)N4CCOCC4)cc3)n2)cc1` gave IL-1B inflam inh inactive, TGFb SMAD3 inh inactive, HepG2 viability inactive, TDP1 cell noCPT inactive, TDP1 inh inactive and TDP1 cell CPT inactive.
Screening Cc1cc2nccc(-c3ccc(Cl)cc3Cl)n2n1 returned IL-1B inflam inh inactive, TGFb SMAD3 inh inactive, HepG2 viability inactive, TDP1 cell noCPT inconclusive and TDP1 cell CPT inconclusive.
Screening O=C(NCCc1ccc(F)cc1)C(=O)NCC(c1cccs1)S(=O)(=O)c1cccs1 (centres undefined) returned TGFb SMAD3 inh inactive, HepG2 viability inactive, TDP1 cell noCPT 26µM, TDP1 inh inactive and TDP1 cell CPT inconclusive.
For C/C(=N\Nc1cc(N2CCOCC2)nc(C)n1)c1ccc(F)cc1 the results were IL-1B inflam inh inconclusive, TGFb SMAD3 inh inconclusive, HepG2 viability inactive, TDP1 cell noCPT inconclusive and TDP1 cell CPT inconclusive.
`COc1cc(C(=O)Nc2ccc(NC(=O)c3cccc(Cl)c3)nc2)cc(OC)c1OC` gave IL-1B inflam inh inactive, TGFb SMAD3 inh inactive, HepG2 viability inactive, TDP1 cell noCPT 8.2µM, TDP1 inh inactive and TDP1 cell CPT 25.9µM.
Screening CCN(C(=O)CSc1nc(-c2ccc(C(C)C)cc2)no1)c1ccccc1 returned TGFb SMAD3 inh inactive, HepG2 viability inactive, TDP1 cell noCPT inconclusive, TDP1 inh inactive and TDP1 cell CPT 14.6µM.
`C[C@@H]1CN([C@H](C)CO)C(=O)c2c(c3ccccc3n2C)-c2ccccc2CO[C@@H]1CN(C)C(=O)Nc1ccc2c(c1)OCO2` gave IL-1B inflam inh inactive, TGFb SMAD3 inh inactive, HepG2 viability inactive, TDP1 cell noCPT inconclusive and TDP1 cell CPT inconclusive.
For O=C(O)c1ccc(N/N=C/c2cn(Cc3ccc(F)cc3)c3ccccc23)cc1 the results were IL-1B inflam inh inactive, TGFb SMAD3 inh inconclusive, HepG2 viability inactive, TDP1 cell noCPT inconclusive, TDP1 inh inactive and TDP1 cell CPT inconclusive.
`CCc1ccccc1Oc1nc(NC(C)C)nc2ccsc12` gave IL-1B inflam inh inactive, TGFb SMAD3 inh inactive, HepG2 viability inactive, TDP1 cell noCPT inconclusive and TDP1 cell CPT inconclusive.
For Cc1cccc(OCC(=O)NC(=S)Nc2ccccc2N2CCOCC2)c1C the results were IL-1B inflam inh inactive, TGFb SMAD3 inh inactive, HepG2 viability inactive, TDP1 cell noCPT inactive, TDP1 inh inactive and TDP1 cell CPT inactive.
`C=CCOc1ccc(C2NC(=S)NC(C)=C2C(=O)c2ccccc2)cc1OC` (centres undefined) gave IL-1B inflam inh inactive, TGFb SMAD3 inh inactive, HepG2 viability inactive, TDP1 cell noCPT inconclusive, TDP1 inh inactive and TDP1 cell CPT inconclusive.
O=C1C2C(C(=O)N1/N=C/c1cc(Br)cc([N+](=O)[O-])c1O)C1C=CC2C12CC2 (centres undefined) was read as IL-1B inflam inh inconclusive, TGFb SMAD3 inh inactive, HepG2 viability inactive, TDP1 cell noCPT 16µM, TDP1 inh inactive and TDP1 cell CPT inconclusive.
For O=C1C2C(C(=O)N1/N=C/c1cc([N+](=O)[O-])c(O)cc1O)C1C=CC2C12CC2 (centres undefined) the results were IL-1B inflam inh inactive, TGFb SMAD3 inh inactive, HepG2 viability inactive, TDP1 cell noCPT inactive, TDP1 inh inconclusive and TDP1 cell CPT inactive.
For Cc1cc(C)c2cc(CN(CCN(C)C)C(=O)Nc3ccccc3Cl)c(=O)[nH]c2c1 the results were IL-1B inflam inh inactive, TGFb SMAD3 inh inactive, HepG2 viability inactive, TDP1 cell noCPT 15µM, TDP1 inh inactive and TDP1 cell CPT inconclusive.
Screening O=C(NCC1CCCO1)c1cc2c(=O)[nH]c3ccccc3c2s1 (centres undefined) returned IL-1B inflam inh inactive, TGFb SMAD3 inh inactive, HepG2 viability inactive, TDP1 cell noCPT inactive, TDP1 inh inactive and TDP1 cell CPT inactive.
`CCn1c(SCC(=O)N=Nc2c(O)[nH]c3ccccc23)nc2ccccc21` gave IL-1B inflam inh inactive, TGFb SMAD3 inh inactive, HepG2 viability inactive, TDP1 cell noCPT 16µM, TDP1 inh inactive and TDP1 cell CPT 16µM.
`CC1(C(=O)NCc2ccccc2)Cc2c(-c3ccccc3)ccnc2O1` (centres undefined) gave IL-1B inflam inh inactive, TGFb SMAD3 inh inconclusive, HepG2 viability inactive, TDP1 cell noCPT 4.1µM and TDP1 cell CPT inconclusive.
For O=C(NCCc1nc2ccccc2n1Cc1c(F)cccc1Cl)c1ccco1 the results were TGFb SMAD3 inh inconclusive, HepG2 viability inactive, TDP1 cell noCPT inconclusive, TDP1 inh inactive and TDP1 cell CPT inconclusive.
C/C(N)=C(/C#N)C(=O)CSc1cc(C)c2ccccc2n1 was read as IL-1B inflam inh inactive, TGFb SMAD3 inh inactive, HepG2 viability inactive, TDP1 cell noCPT inactive, TDP1 inh inactive and TDP1 cell CPT inactive.
CCc1ccc(-c2cc(C(F)(F)F)n3nc(C(=O)Nc4cnn(Cc5ccc(C)cc5)c4)cc3n2)s1 was read as IL-1B inflam inh inactive, TGFb SMAD3 inh inactive, HepG2 viability inactive, TDP1 cell noCPT 5.01µM, TDP1 inh inactive and TDP1 cell CPT 5.01µM.
For O=C(NCc1ccccc1)C1C(c2ccc3c(c2)OCO3)=Nc2ccccc2N1C(=O)c1cccc(C(F)(F)F)c1 (centres undefined) the results were IL-1B inflam inh inactive, TDP1 cell noCPT inconclusive and TDP1 cell CPT 16.4µM.
`COc1ccccc1CNc1ccc(-c2nc(-c3ccncc3)no2)cc1[N+](=O)[O-]` gave TGFb SMAD3 inh inactive, HepG2 viability inactive, TDP1 cell noCPT inactive, TDP1 inh inactive and TDP1 cell CPT inactive.
For Cc1ccc2c(c1)C(C)(c1ccccc1)CC(C)(C)N2C(=O)c1ccc(F)cc1 (centres undefined) the results were TGFb SMAD3 inh inactive, HepG2 viability inactive, TDP1 cell noCPT 13µM, TDP1 inh inactive[12.3 µM] and TDP1 cell CPT inconclusive.
CCc1nc2ccc(C(=O)N3CCN(C(=O)c4ccco4)CC3)cn2c1N(CC)Cc1cccc(Br)c1 was read as IL-1B inflam inh inactive, TGFb SMAD3 inh inactive, HepG2 viability inactive, TDP1 cell noCPT 23µM and TDP1 cell CPT 15µM.
For COc1ccc(-c2ccoc2)cc1C1C2C=CCC(C)C2C(=O)N1Cc1ccccc1 (centres undefined) the results were TGFb SMAD3 inh 15.8µM, HepG2 viability inactive and TDP1 inh inactive.
CCCc1nc(SCC(=O)N2CCc3ccccc3C2)c2ccccc2n1 was read as IL-1B inflam inh -71.8, TGFb SMAD3 inh inactive, HepG2 viability inactive, TDP1 cell noCPT inconclusive, TDP1 inh inactive and TDP1 cell CPT inconclusive.
For COc1ccc(OC)c(S(=O)(=O)NCCOC23CC4CC(CC(C4)C2)C3)c1 the results were IL-1B inflam inh inactive, TGFb SMAD3 inh inactive, HepG2 viability inactive, TDP1 cell noCPT 7.3µM, TDP1 inh inactive and TDP1 cell CPT 18µM.
Screening COc1ccc(CCNC(=O)c2ccc3c(c2)CCN3S(C)(=O)=O)cc1OC returned TGFb SMAD3 inh inactive, HepG2 viability inactive, TDP1 cell noCPT inconclusive, TDP1 inh inactive and TDP1 cell CPT inactive.

High-throughput results deposited in PubChem by National Center for Advancing Translational Sciences (NCATS).
